Source: PubChem BioAssay AID1159580 (chemical genetic matrix, 2015)
The campaign covered roughly 5,500 compounds. About 2,000 (36%) were called active. Inconclusive results (about 18%) are left out. Cut-off read from the data, not from the text of the source: active = normalized growth mostly below about 0.91 (no sharp cut-off); inconclusive = no clear call, values can overlap the other calls; inactive = mostly above about 0.92. This is one part of the list.

Assay: chemical genetic growth profiling, strain panel (AID 1159580);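 note: tested at 20 µM; growth read once vehicle control cultures reached saturation at 30 °C; 1 = growth at the plate median or of vehicle wells; lower values mean less growth of the strain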
Conditions: growth OD

Measured: normalized growth

CC(=O)O[C@@H]1CC2C(C)(C)C(=O)C=C[C@]2(C)C2CC[C@@]3(C)[C@H](c4ccoc4)OC(=O)[C@H]4O[C@]43[C@@]21C (stereo partly drawn)
inactive: S. cerevisiae deletion strains, locus YJR066W, strain TOR1, hits give low values 0.932 | S. cerevisiae deletion strains, locus YKL009W, strain mrt4, hits give low values 1.07 | S. cerevisiae deletion strains, locus YKL068W, hits give low values 1 | S. cerevisiae deletion strains, locus YKL085W, strain MDH1 (second series), hits give low values 1.03 | S. cerevisiae deletion strains, locus YKL085W, strain MDH1, hits give low values 1.03 | S. cerevisiae deletion strains, locus YKL160W, strain elf1, hits give low values 1.02 | S. cerevisiae deletion strains, locus YKR001C, strain vps1, hits give low values 0.975 | S. cerevisiae deletion strains, locus YKR026C, strain gcn3, hits give low values 0.985 | S. cerevisiae deletion strains, locus YKR091W, strain srl3, hits give low values 1 | S. cerevisiae deletion strains, locus YLL001W, strain dnm1, hits give low values 0.972 | S. cerevisiae deletion strains, locus YLL026W, hits give low values 1.01 | S. cerevisiae deletion strains, locus YLL041C, strain sdh2, hits give low values 0.992 | S. cerevisiae deletion strains, locus YLR027C, strain aat2, hits give low values 1.02 | S. cerevisiae deletion strains, locus YLR039C, strain RIC1, hits give low values 0.877 | S. cerevisiae deletion strains, locus YLR058C, strain SHM2, hits give low values 1 | S. cerevisiae deletion strains, locus YLR102C, strain apc9, hits give low values 0.993 | S. cerevisiae deletion strains, locus YLR113W, strain HOG1, hits give low values 0.987 | S. cerevisiae deletion strains, locus YLR221C, strain rsa3, hits give low values 0.989 | S. cerevisiae deletion strains, locus YLR258W, strain gsy2, hits give low values 1.01 | S. cerevisiae deletion strains, locus YLR262C, strain YPT6 (second series), hits give low values 0.927 | S. cerevisiae deletion strains, locus YLR262C, strain YPT6, hits give low values 0.962 | S. cerevisiae deletion strains, locus YLR268W, strain sec22, hits give low values 1 | S. cerevisiae deletion strains, locus YLR320W, strain mms22, hits give low values 0.954 | S. cerevisiae deletion strains, locus YLR330W, strain CHS5, hits give low values 1.01 | S. cerevisiae deletion strains, locus YLR342W, strain FKS1 (second series), hits give low values 0.966 | S. cerevisiae deletion strains, locus YLR342W, strain FKS1, hits give low values 1.01 | S. cerevisiae deletion strains, locus YLR357W, strain rsc2, hits give low values 1.12 | S. cerevisiae deletion strains, locus YLR370C, strain arc18, hits give low values 1 | S. cerevisiae deletion strains, locus YLR371W, strain rom2, hits give low values 0.989 | S. cerevisiae deletion strains, locus YLR384C, strain iki3, hits give low values 1.02 | S. cerevisiae deletion strains, locus YLR418C, strain cdc73, hits give low values 1.04 | S. cerevisiae deletion strains, locus YML016C, strain PPZ1, hits give low values 0.999 | S. cerevisiae deletion strains, locus YML032C, strain rad52, hits give low values 0.993 | S. cerevisiae deletion strains, locus YML120C, strain ndi1, hits give low values 0.965 | S. cerevisiae deletion strains, locus YML124C, strain tub3, hits give low values 0.979 | S. cerevisiae deletion strains, locus YMR058W, strain fet3, hits give low values 0.983 | S. cerevisiae deletion strains, locus YMR078C, strain ctf18, hits give low values 0.983 | S. cerevisiae deletion strains, locus YMR125W, strain sto1, hits give low values 1.07 | S. cerevisiae deletion strains, locus YMR129W, hits give low values 1 | S. cerevisiae deletion strains, locus YMR205C, strain PFK2, hits give low values 0.981 | S. cerevisiae deletion strains, locus YMR223W, strain ubp8, hits give low values 1 | S. cerevisiae deletion strains, locus YMR231W, strain pep5, hits give low values 1.01 | S. cerevisiae deletion strains, locus YMR263W, strain SAP30, hits give low values 0.993 | S. cerevisiae deletion strains, locus YMR307W, strain GAS1, hits give low values 0.918 | S. cerevisiae deletion strains, locus YNL067W, strain RPL9B, hits give low values 1.01 | S. cerevisiae deletion strains, locus YNL071W, strain lat1, hits give low values 1 | S. cerevisiae deletion strains, locus YNL183C, strain NPR1, hits give low values 0.943 | S. cerevisiae deletion strains, locus YNL209W, strain ssb2, hits give low values 1.01 | S. cerevisiae deletion strains, locus YNL233W, strain BNI4, hits give low values 1.02 | S. cerevisiae deletion strains, locus YNL248C, strain rpa49, hits give low values 1.06 | S. cerevisiae deletion strains, locus YNL250W, strain rad50, hits give low values 1.01 | S. cerevisiae deletion strains, locus YNL271C, strain bni1, hits give low values 1 | S. cerevisiae deletion strains, locus YNL298W, strain CLA4, hits give low values 1 | S. cerevisiae deletion strains, locus YNL307C, strain MCK1, hits give low values 0.989 | S. cerevisiae deletion strains, locus YNL322C, strain KRE1 (second series), hits give low values 1.01 | S. cerevisiae deletion strains, locus YNL322C, strain KRE1, hits give low values 1 | S. cerevisiae deletion strains, locus YNR049C, strain mso1, hits give low values 1.01 | S. cerevisiae deletion strains, locus YNR052C, strain pop2, hits give low values 0.981 | S. cerevisiae deletion strains, locus YOL006C, strain TOP1, hits give low values 1.01 | S. cerevisiae deletion strains, locus YOL012C, strain htz1 0.906 | S. cerevisiae deletion strains, locus YOL147C, strain pex11, hits give low values 0.988 | S. cerevisiae deletion strains, locus YOR001W, strain rrp6, hits give low values 0.976 | S. cerevisiae deletion strains, locus YOR061W, strain CKA2, hits give low values 0.997 | S. cerevisiae deletion strains, locus YOR069W, strain VPS5, hits give low values 1 | S. cerevisiae deletion strains, locus YOR070C, strain gyp1, hits give low values 1.01 | S. cerevisiae deletion strains, locus YOR080W, strain dia2, hits give low values 0.996 | S. cerevisiae deletion strains, locus YOR083W, strain WHI5, hits give low values 0.98 | S. cerevisiae deletion strains, locus YOR106W, strain vam3, hits give low values 1.03 | S. cerevisiae deletion strains, locus YOR136W, strain idh2, hits give low values 1.01 | S. cerevisiae deletion strains, locus YOR144C, strain elg1, hits give low values 0.979 | S. cerevisiae deletion strains, locus YOR184W, strain ser1, hits give low values 1.02 | S. cerevisiae deletion strains, locus YOR231W, strain MKK1, hits give low values 0.998 | S. cerevisiae deletion strains, locus YOR265W, strain rbl2, hits give low values 1.01 | S. cerevisiae deletion strains, locus YOR270C, strain vph1, hits give low values 0.896 | S. cerevisiae deletion strains, locus YOR290C, strain snf2, hits give low values 1.02 | S. cerevisiae deletion strains, locus YOR316C, strain cot1, hits give low values 0.987 | S. cerevisiae deletion strains, locus YPL051W, strain arl3, hits give low values 1.02 | S. cerevisiae deletion strains, locus YPL078C, strain atp4, hits give low values 1.01 | S. cerevisiae deletion strains, locus YPL106C, strain sse1, hits give low values 1.05 | S. cerevisiae deletion strains, locus YPL240C, strain hsp82, hits give low values 0.997 | S. cerevisiae deletion strains, locus YPL241C, strain CIN2, hits give low values 0.992 | S. cerevisiae deletion strains, locus YPL256C, strain CLN2, hits give low values 0.997 | S. cerevisiae deletion strains, locus YPR119W, strain clb2, hits give low values 0.981 | S. cerevisiae deletion strains, locus YPR141C, strain kar3, hits give low values 1.01 | S. cerevisiae deletion strains, locus YPR163C, strain tif3, hits give low values 0.984 | S. cerevisiae deletion strains, locus YPR167C, strain met16, hits give low values 1 | S. cerevisiae deletion strains, strain wtn01, hits give low values 1.01 | S. cerevisiae strains, strain wild type, hits give low values 1
